High-throughput results (PubChem BioAssay)
Compounds with a hit are over-represented: about 2% of the library has one in this group of screens.
Arbovirus anti – arbovirus infection inhibition; arbovirus infection cell-based antiviral screen; inhibition, % at 10 µM; actives 0.37% (n = 200,000); AID 1251; in the data active means inhibition above about 30%
Efa HMGR inh – inhibitors of class II HMG-CoA reductase from Enterococcus faecalis; inhibition, % at 10 µM; actives 0.41% (n = 190,000); purified E. faecalis HMGR, NADPH absorbance 340 nm kinetic;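 active means inhibition above a set limit, the median over all tested compounds plus 3 SD, cut at about 9.5% in these data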;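 further: enzyme runs in reverse so mevalonate oxidation gives rising NADPH absorbance; 0% = complete reaction with DMSO and 100% = background rate lacking mevalonate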
PKD1 inh – blocks activity of human protein kinase D1. actives 0.056% (n = 200,000). inhibition, % (concentration not given with the values). Q15139. AID 797. PKD1 kinase fluorescence polarization assay; in the data active means inhibition above about 50%
Wee1 stabilizer – inhibitors of human Wee1 degradation. actives 1.2% (n = 220,000). HeLa Luc-Wee1K328M stability, luciferase luminescence; 100% = proteasome inhibitor MG132 effect. reporter increase, % at 5 µM. P30291. AID 1321;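 active means activation above the mean of all tested compounds plus 3 SD, set per screening run, cut at about 8.8% in these data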;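 further: cells exposed to compound for 20 h before luminescence read; 0% = DMSO alone and 100% = MG132 at 30 µM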
Target sequence (P30291 whole entry K328M): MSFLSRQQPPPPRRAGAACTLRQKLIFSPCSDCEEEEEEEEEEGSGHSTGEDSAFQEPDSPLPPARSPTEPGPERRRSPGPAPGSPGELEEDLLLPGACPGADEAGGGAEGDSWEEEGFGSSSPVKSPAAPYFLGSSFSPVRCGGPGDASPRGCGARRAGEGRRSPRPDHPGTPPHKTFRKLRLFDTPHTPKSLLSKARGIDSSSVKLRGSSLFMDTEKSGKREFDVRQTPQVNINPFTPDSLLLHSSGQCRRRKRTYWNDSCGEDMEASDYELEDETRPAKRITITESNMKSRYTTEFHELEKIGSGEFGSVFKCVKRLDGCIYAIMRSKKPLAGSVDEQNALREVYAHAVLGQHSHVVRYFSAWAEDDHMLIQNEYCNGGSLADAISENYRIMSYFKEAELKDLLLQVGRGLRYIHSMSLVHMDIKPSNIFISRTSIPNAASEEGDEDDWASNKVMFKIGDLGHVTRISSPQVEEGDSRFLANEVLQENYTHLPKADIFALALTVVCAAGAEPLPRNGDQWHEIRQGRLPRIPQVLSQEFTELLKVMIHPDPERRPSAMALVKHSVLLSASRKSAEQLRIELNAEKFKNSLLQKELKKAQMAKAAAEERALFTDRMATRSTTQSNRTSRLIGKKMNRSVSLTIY
Hsp70 activator – transcriptional activators of Hsp70; actives 0.04% (n = 200,000); activation, % at 10 µM; HeLa Hsp70 promoter luciferase reporter, luminescence; scaled: vehicle 0, proteasome-inhibitor control 100%; AID 1203;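 active means activation above the mean across all tested compounds plus 3 SD, cutoff set per campaign, cut at about 5.5% in these data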;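 further: 100% = MG132 at 30 µM as the positive control and 0% = DMSO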
* = called active by the depositor; . = not tested or not shown.

SMILES	Arbovirus anti	Efa HMGR inh	PKD1 inh	Wee1 stabilizer	Hsp70 activator
CC(=O)c1cccc(CN2CCCC(CCC(=O)NCc3ccc(F)c(F)c3)C2)c1 (configuration not stated)	-2.1	-8.1	-0.9	-2.0	-0.2
Cn1cnnc1Sc1ccc(C(=O)OCC(=O)NC2CC2)cc1[N+](=O)[O-]	5.3	15.5*	-3.8	2.4	-0.2
CCC(=O)NC(NC(=S)Nc1cccc2cccnc12)C(Cl)(Cl)Cl (configuration not stated)	-0.1	-1.3	-5.5	9.8*	-0.3
COC(=O)CNC(=O)c1cc(OC)cc(OC)c1	-0.5	17.6*	-7.1	-0.3	0.0
CCO[C@H]1OC(C(=O)NCc2ccccc2)=C[C@@H](c2ccccc2)[C@@H]1CCCO	-8.3	-2.9	-0.9	-2.1	0.1
CC1=C(C(=O)OC(C)C)C(c2ccc(C)o2)NC(=O)N1 (configuration not stated)	-4.9	11.0*	-4.1	-0.7	-0.1
O=C(CCCCCn1c(=O)[nH]c2ccsc2c1=O)N1CCCCC1	7.8	-0.8	-2.0	-2.1	-0.3
[N-]=[N+]=CC(=O)C(c1ccccc1)(c1ccccc1)c1ccccc1	.	.	.	-2.5	.
O=c1c(OC2OC(CO)C(O)C(O)C2O)c(-c2ccc(O)c(O)c2)oc2cc(O)cc(O)c12 (configuration not stated)	1.5	15.5*	25.7	0.0	-0.1
CSc1ccccc1NC(=O)CN(C)Cc1ccc(Br)cc1	9.6	-13.3	2.7	0.7	-0.1
COc1ccc(CNS(=O)(=O)c2ccc(OC)cc2)cc1	7.5	-0.7	-4.4	1.0	-0.1
COc1ccc(Cn2c(C)c(C)c(C#N)c2NC(=O)Nc2ccc(Cl)cc2)cc1	-4.9	10.8*	7.0	-0.2	-0.3
Cc1cc(Br)cn2cc(C(=O)O)nc12	1.6	-4.3	2.0	3.2	-0.2
Cc1cc(C)cc(N=C2NC(=O)/C(=C/c3cccs3)S2)c1	2.2	-3.4	6.2	-0.9	-0.5
CCOc1ccc(N(CC(=O)Nc2cccnc2)S(C)(=O)=O)cc1	13.9	-6.9	-0.4	-1.5	-0.2
CN(/N=C/c1ccncc1)c1cnc2ccccc2n1	3.0	-0.5	0.7	10.0*	0.1
C=C1c2cc3c(cc2NC(=S)N1Cc1ccccc1)OCO3	.	.	.	-0.4	.
CCc1cc(C(=O)COc2ccc(F)cc2)c(O)cc1O	5.6	-1.5	-0.9	2.5	0.5
O=C1CCC(=O)N1N1C(=O)C2C3c4ccccc4C(c4ccccc43)C2C1=O (configuration not stated)	-1.9	3.7	-5.1	-2.6	-0.1
CCN1CCc2c(sc3c2c(NCc2ccco2)nc2nnnn23)C1	32.5*	-5.0	-1.9	0.9	-0.3
Cc1ccnc(N=Cc2c(O)ccc3oc4c(c23)CCCC4)c1	-3.7	-0.5	2.3	1.6	-0.4
COc1cc2c(cc1OC)CN(C(=S)Nc1ccc(Cl)cc1)CC2	.	.	.	-0.4	.
CCc1cccc(C)c1NC(=O)CN(C)Cc1ccc(Br)cc1	42.1*	-8.7	5.5	-2.1	0.1
Cc1ccc(NC(=O)COC(=O)CN2C(=O)NC(C)(C)C2=O)cc1S(=O)(=O)N1CCOCC1	23.0	9.7*	-7.4	0.1	-0.3
NCCSC1CC(=O)N(Cc2ccc(F)cc2)C1=O (configuration not stated)	1.0	10.3*	-1.9	-1.0	-0.2
SMILES	Arbovirus anti	Efa HMGR inh	PKD1 inh	Wee1 stabilizer	Hsp70 activator
CCOc1ccc(NC(=S)N(CCc2c(C)[nH]c3ccccc23)Cc2ccco2)cc1	-1.3	5.2	-6.4	2.8	0.0
O=C(CSC1CN(C(c2ccccc2)c2ccccc2)C1)N/N=C/c1ccccc1	.	.	.	4.0	.
Cc1ccc(C)c(NS(=O)(=O)c2cc(C(=O)N3CCCC3)ccc2Cl)c1	12.3	-0.6	0.2	-4.5	-0.2
O=C(CSc1nnc(CNc2cccc(C(F)(F)F)c2)n1Cc1ccco1)NCc1ccco1	13.0	-2.2	-5.1	-0.8	-0.5
Cc1ccc(C)c(C(=O)COC(=O)c2cc([N+](=O)[O-])ccc2NCCO)c1	10.8	-3.4	4.5	-2.0	-0.4
Cc1cc(C(=O)Nc2ccc(N3CCCCC3)cc2)no1	.	.	.	9.1*	.
N#C/C(=C(/O)c1cccc(F)c1)c1nc2ccccc2s1	.	.	.	10*	.
Cc1nnsc1C(=O)NNc1c(Cl)cccc1Cl	.	.	.	9.0*	.
Cc1c(O)ccc(C(=O)COc2ccc(F)cc2)c1O	-0.1	2.8	-2.1	10.1*	0.3
NS(=O)(=O)c1ccc(CCNC(=O)c2cc(-c3cc(Cl)ccc3O)n[nH]2)cc1	.	.	.	-2.1	.
O=[N+]([O-])c1cc(Cl)ccc1Sc1cccc2cccnc12	6.6	0.3	-1.9	3.2	-0.1
